Measured values published in PMC5540273 (PLoS ONE, 2017).

How the values were obtained:
Details in all cases: concentration: 1 μM, replicates: in singlicate; n = 1
MYLK = system: MYLK
MYO3A = system: MYO3A
MYO3B = system: MYO3B
NDR1 = system: T1, NDR1
T1 construct: gene STK38

NDR2 = system: NDR2
NEK10 = system: NEK10
NEK11 = system: NEK11
NEK1 = system: NEK1
NEK2 = system: NEK2
NEK3 = system: NEK3
NEK4 = system: NEK4
NEK5 = system: NEK5
NEK6 = system: NEK6
NEK7 = system: NEK7
NEK9 = system: NEK9
NIK = system: T2, NIK
T2 construct: gene MAP3K14

NIM1 = system: T3, NIM1
T3 construct: gene MGC42105

NLK = system: NLK
OSR1 = system: T4, OSR1
T4 construct: gene OXSR1

PAK1 = system: PAK1
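Further: KINOMEscan kinase panel screen.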

Row | Compound | %Inh (MYLK) [%] | %Inh (MYO3A) [%] | %Inh (MYO3B) [%] | %Inh (NDR1) [%] | %Inh (NDR2) [%] | %Inh (NEK10) [%] | %Inh (NEK11) [%] | %Inh (NEK1) [%] | %Inh (NEK2) [%] | %Inh (NEK3) [%] | %Inh (NEK4) [%] | %Inh (NEK5) [%] | %Inh (NEK6) [%] | %Inh (NEK7) [%] | %Inh (NEK9) [%] | %Inh (NIK) [%] | %Inh (NIM1) [%] | %Inh (NLK) [%] | %Inh (OSR1) [%] | %Inh (PAK1) [%]
1 | O=C(NCCNc1ccnc(Nc2ccc(F)cc2)n1)Nc1ccc2c(c1)OCO2 [GSK1379882] | 23 | 32 | 0 | 10 | 20 | 0 | 7 | 0 | 7 | 16 | 0 | 15 | 0 | 0 | 12 | 22 | 18 | 0 | 0 | 0
2 | COc1ccc(Nc2nccc(N3CCC(NS(=O)(=O)c4ccc(NC(C)=O)cc4)C3)n2)cc1 (stereo not drawn) [GSK1379729] | 15 | 8 | 2 | 10 | 0 | 0 | 1 | 0 | 8 | 7 | 3 | 33 | 11 | 3 | 5 | 17 | 11 | 13 | 20 | 6
3 | CN1C(=O)C(Nc2ccccc2)=C(c2ccccc2)C1=O [SB-300079] | 0 | 0 | 0 | 39 | 0 | 7 | 4 | 0 | 0 | 21 | 0 | 0 | 0 | 0 | 0 | 32 | 19 | 0 | 0 | 0
4 | COc1cc(Nc2nccc(N3CCC(NC(=O)C4COc5ccccc5O4)C3)n2)cc(OC)c1OC (stereo not drawn) [GSK1379761] | 13 | 46 | 0 | 27 | 40 | 0 | 64 | 39 | 11 | 42 | 7 | 97.3 | 21 | 49 | 37 | 42 | 28 | 5 | 2 | 0
5 | Cc1cccc(-c2cc(-c3c[nH]nc3-c3ccccn3)ccn2)c1 [GW679395] | 32 | 7 | 0 | 15 | 0 | 24 | 0 | 0 | 0 | 3 | 0 | 7 | 0 | 0 | 0 | 19 | 6 | 32 | 0 | 24
6 | COc1ccc(-c2cc3c(C)nc(N)nc3n([C@H]3CC[C@H](O)CC3)c2=O)cn1 | 98.8 | 0 | 0 | 0 | 0 | 0 | 0 | 0 | 0 | 16 | 0 | 0 | 0 | 0 | 0 | 2 | 0 | 13 | 0 | 7
7 | O=C(NCc1cccs1)c1cc(C(=O)c2c(Cl)cccc2Cl)c[nH]1 [GW823670] | 0 | 0 | 18 | 26 | 14 | 0 | 0 | 15 | 0 | 20 | 0 | 17 | 0 | 0 | 0 | 0 | 2 | 0 | 0 | 5
8 | CCCC(=O)Nc1n[nH]c2ncc(-c3cccc4ccccc34)cc12 [SB-642057] | 28 | 0 | 0 | 13 | 3 | 100 | 0 | 0 | 0 | 28 | 0 | 9 | 0 | 0 | 0 | 11 | 28 | 24 | 0 | 4
9 | CCc1nc(-c2cccc(C)c2)c(-c2ccncc2)s1 | 12 | 4 | 15 | 40 | 0 | 3 | 0 | 0 | 0 | 28 | 0 | 0 | 3 | 0 | 0 | 0 | 0 | 81 | 0 | 28
